{"source": "PubChem BioAssay AID1159580", "about": "(chemical genetic matrix, 2015)", "assay": "chemical genetic growth profiling, strain panel (AID 1159580);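 note: tested at 20 µM; growth read once vehicle control cultures reached saturation at 30 °C; 1 = growth at the plate median or of vehicle wells; lower values mean less growth of the strain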", "details": "S. cerevisiae deletion strains, growth OD", "note": "“And” between values parts separate entries of the source, which are not always exact repeats. Identical values can stand only once. Screen size: about 5,500 compounds; about 2,000 (36%) were called active. Roughly 18% stayed inconclusive and do not appear here. Cut-off read from the data, not from the text of the source: active = normalized growth mostly below about 0.91 (no sharp cut-off); inconclusive = no clear call, values can overlap the other calls; inactive = mostly above about 0.92. This is one part of the list. Some compounds were tested as several samples or in several runs, with calls that do not always agree.", "data": [{"compound": "O=c1cc(-c2ccccc2)oc2cc(O)cc(O)c12", "values": [{"measurement": "normalized growth", "setting": "locus YAL013W, strain DEP1, stronger effect = lower value", "value": "0.956 (inactive)"}, {"measurement": "normalized growth", "setting": "locus YAL021C, strain ccr4, stronger effect = lower value", "value": "0.968 (inactive) and 0.933 (inactive)"}, {"measurement": "normalized growth", "setting": "locus YAL026C, strain drs2, stronger effect = lower value", "value": "0.911 (inactive) and 0.786 (active)"}, {"measurement": "normalized growth", "setting": "locus YAL030W, strain snc1, stronger effect = lower value", "value": "0.943 (inactive) and 0.913 (active)"}, {"measurement": "normalized growth", "setting": "locus YBL061C, strain skt5, stronger effect = lower value", "value": "0.904 (active)"}, {"measurement": "normalized growth", "setting": "locus YBR009C, strain hhf1, stronger effect = lower value", "value": "0.915 (inactive) and 0.773 (active)"}, {"measurement": "normalized growth", "setting": "locus YBR021W, strain FUR4, stronger effect = lower value", "value": "1.01 (inactive)"}, {"measurement": "normalized growth", "setting": "locus YBR023C, strain chs3, stronger effect = lower value", "value": "1.01 (inactive) and 0.851 (active)"}, {"measurement": "normalized growth", "setting": "locus YBR171W, strain sec66, stronger effect = lower value", "value": "0.953 (inactive) and 0.858 (active)"}, {"measurement": "normalized growth", "setting": "locus YBR229C, strain ROT2, stronger effect = lower value", "value": "0.993 (inactive)"}, {"measurement": "normalized growth", "setting": "locus YBR231C, strain swc5, stronger effect = lower value", "value": "0.938 (inactive) and 0.875 (active)"}, {"measurement": "normalized growth", "setting": "locus YBR279W, strain paf1, stronger effect = lower value", "value": "0.947 (inactive) and 0.922 (active)"}, {"measurement": "normalized growth", "setting": "locus YCL011C, strain gbp2, stronger effect = lower value", "value": "0.937 (inactive) and 0.86 (active)"}, {"measurement": "normalized growth", "setting": "locus YCL016C, strain dcc1, stronger effect = lower value", "value": "1.07 (inactive) and 0.875 (active)"}, {"measurement": "normalized growth", "setting": "locus YCL029C, strain bik1, stronger effect = lower value", "value": "0.911 (inactive)"}, {"measurement": "normalized growth", "setting": "locus YCL061C, strain MRC1, stronger effect = lower value", "value": "0.951 (inactive) and 0.802 (active)"}, {"measurement": "normalized growth", "setting": "locus YCL069W, strain vba3, stronger effect = lower value", "value": "0.978 (inactive) and 0.896 (active)"}, {"measurement": "normalized growth", "setting": "locus YCR088W, strain abp1, stronger effect = lower value", "value": "0.957 (inactive) and 0.923 (inactive)"}, {"measurement": "normalized growth", "setting": "locus YDL005C, strain med2, stronger effect = lower value", "value": "0.961 (inactive) and 0.958 (inactive)"}, {"measurement": "normalized growth", "setting": "locus YDL035C, strain GPR1, stronger effect = lower value", "value": "0.919 (inactive)"}, {"measurement": "normalized growth", "setting": "locus YDL040C, strain nat1, stronger effect = lower value", "value": "1.02 (inactive) and 0.916 (active)"}, {"measurement": "normalized growth", "setting": "locus YDL074C, strain BRE1, stronger effect = lower value", "value": "0.87 (inactive)"}, {"measurement": "normalized growth", "setting": "locus YDL101C, strain DUN1, stronger effect = lower value", "value": "0.987 (inactive)"}, {"measurement": "normalized growth", "setting": "locus YDL134C, strain PPH21, stronger effect = lower value", "value": "0.954 (inactive)"}, {"measurement": "normalized growth", "setting": "locus YDL185W, strain tfp1, stronger effect = lower value", "value": "0.946 (inactive)"}, {"measurement": "normalized growth", "setting": "locus YDL192W, strain arf1, stronger effect = lower value", "value": "0.919 (inactive)"}, {"measurement": "normalized growth", "setting": "locus YDR001C, strain nth1, stronger effect = lower value", "value": "0.96 (inactive) and 0.917 (active)"}, {"measurement": "normalized growth", "setting": "locus YDR069C, strain doa4, stronger effect = lower value", "value": "0.926 (inactive) and 0.919 (inactive)"}, {"measurement": "normalized growth", "setting": "locus YDR101C, strain arx1, stronger effect = lower value", "value": "0.921 (inactive)"}, {"measurement": "normalized growth", "setting": "locus YDR137W, strain rgp1, stronger effect = lower value", "value": "0.675 (active) and 0.533 (active)"}, {"measurement": "normalized growth", "setting": "locus YDR150W, strain NUM1, stronger effect = lower value", "value": "0.973 (inactive)"}, {"measurement": "normalized growth", "setting": "locus YDR159W, strain sac3, stronger effect = lower value", "value": "0.853 (active) and 0.785 (active)"}, {"measurement": "normalized growth", "setting": "locus YDR162C, strain NBP2, stronger effect = lower value", "value": "0.92 (inactive)"}, {"measurement": "normalized growth", "setting": "locus YDR195W, strain ref2", "value": "0.986 (inactive) and 1.15 [resistant] (active)"}, {"measurement": "normalized growth", "setting": "locus YDR297W, strain sur2, stronger effect = lower value", "value": "0.946 (inactive) and 0.907 (active)"}, {"measurement": "normalized growth", "setting": "locus YDR318W, strain mcm21, stronger effect = lower value", "value": "0.902 (active)"}, {"measurement": "normalized growth", "setting": "locus YDR334W, strain swr1, stronger effect = lower value", "value": "0.954 (inactive) and 0.887 (active)"}, {"measurement": "normalized growth", "setting": "locus YDR335W, strain msn5, stronger effect = lower value", "value": "0.957 (inactive) and 0.88 (active)"}, {"measurement": "normalized growth", "setting": "locus YDR388W, stronger effect = lower value", "value": "0.914 (active)"}, {"measurement": "normalized growth", "setting": "locus YDR392W, strain spt3, stronger effect = lower value", "value": "0.595 (active) and 0.401 (active)"}, {"measurement": "normalized growth", "setting": "locus YDR502C, strain sam2, stronger effect = lower value", "value": "0.922 (inactive)"}, {"measurement": "normalized growth", "setting": "locus YEL003W, strain gim4, stronger effect = lower value", "value": "0.952 (inactive) and 0.809 (active)"}, {"measurement": "normalized growth", "setting": "locus YEL037C, strain rad23, stronger effect = lower value", "value": "0.941 (inactive) and 0.911 (active)"}, {"measurement": "normalized growth", "setting": "locus YEL061C, strain CIN8 (second series), stronger effect = lower value", "value": "0.961 (inactive) and 0.888 (active)"}, {"measurement": "normalized growth", "setting": "locus YEL061C, strain CIN8, stronger effect = lower value", "value": "0.967 (inactive)"}, {"measurement": "normalized growth", "setting": "locus YER015W, strain faa2, stronger effect = lower value", "value": "0.936 (inactive) and 0.867 (active)"}, {"measurement": "normalized growth", "setting": "locus YER016W, strain bim1, stronger effect = lower value", "value": "1.07 (inactive) and 0.92 (active)"}, {"measurement": "normalized growth", "setting": "locus YER110C, stronger effect = lower value", "value": "0.945 (inactive)"}, {"measurement": "normalized growth", "setting": "locus YER111C, strain swi4, stronger effect = lower value", "value": "0.97 (inactive) and 0.951 (inactive)"}, {"measurement": "normalized growth", "setting": "locus YER155C, strain BEM2 (second series), stronger effect = lower value", "value": "0.686 (active) and 0.499 (active)"}, {"measurement": "normalized growth", "setting": "locus YER155C, strain BEM2, stronger effect = lower value", "value": "0.969 (inactive)"}, {"measurement": "normalized growth", "setting": "locus YER167W, strain BCK2, stronger effect = lower value", "value": "0.928 (inactive)"}, {"measurement": "normalized growth", "setting": "locus YFR010W, strain ubp6, stronger effect = lower value", "value": "0.931 (inactive) and 0.919 (inactive)"}, {"measurement": "normalized growth", "setting": "locus YGL078C, strain dbp3, stronger effect = lower value", "value": "0.957 (inactive)"}, {"measurement": "normalized growth", "setting": "locus YGL086W, strain mad1, stronger effect = lower value", "value": "0.853 (active)"}, {"measurement": "normalized growth", "setting": "locus YGL167C, strain pmr1, stronger effect = lower value", "value": "0.924 (inactive) and 0.87 (active)"}, {"measurement": "normalized growth", "setting": "locus YGL173C, strain kem1, stronger effect = lower value", "value": "0.858 (active) and 0.891 (active)"}, {"measurement": "normalized growth", "setting": "locus YGL227W, strain vid30, stronger effect = lower value", "value": "0.952 (inactive) and 0.909 (active)"}, {"measurement": "normalized growth", "setting": "locus YGL240W, strain doc1, stronger effect = lower value", "value": "0.797 (active) and 0.631 (active)"}, {"measurement": "normalized growth", "setting": "locus YGL248W, strain PDE1, stronger effect = lower value", "value": "0.949 (inactive)"}, {"measurement": "normalized growth", "setting": "locus YGL253W, strain hxk2, stronger effect = lower value", "value": "0.941 (inactive) and 0.855 (active)"}, {"measurement": "normalized growth", "setting": "locus YGR078C, strain PAC10, stronger effect = lower value", "value": "0.858 (inactive)"}, {"measurement": "normalized growth", "setting": "locus YGR135W, strain pre9, stronger effect = lower value", "value": "0.879 (active)"}, {"measurement": "normalized growth", "setting": "locus YGR229C, strain SMI1, stronger effect = lower value", "value": "0.802 (active)"}, {"measurement": "normalized growth", "setting": "locus YGR252W, strain gcn5, stronger effect = lower value", "value": "0.762 (active)"}, {"measurement": "normalized growth", "setting": "locus YHR013C, strain ard1, stronger effect = lower value", "value": "1.06 (inactive) and 1.1 (inactive)"}, {"measurement": "normalized growth", "setting": "locus YHR027C, strain rpn1, stronger effect = lower value", "value": "0.95 (inactive) and 0.901 (active)"}, {"measurement": "normalized growth", "setting": "locus YHR030C, strain SLT2, stronger effect = lower value", "value": "0.967 (inactive) and 0.884 (inactive)"}, {"measurement": "normalized growth", "setting": "locus YHR079C, strain IRE1 (second series), stronger effect = lower value", "value": "0.92 (active)"}, {"measurement": "normalized growth", "setting": "locus YHR079C, strain IRE1, stronger effect = lower value", "value": "0.862 (inactive)"}, {"measurement": "normalized growth", "setting": "locus YHR094C, strain hxt1, stronger effect = lower value", "value": "0.964 (inactive)"}, {"measurement": "normalized growth", "setting": "locus YHR129C, strain ARP1, stronger effect = lower value", "value": "0.992 (inactive)"}, {"measurement": "normalized growth", "setting": "locus YHR142W, strain chs7, stronger effect = lower value", "value": "0.889 (inactive) and 0.702 (active)"}, {"measurement": "normalized growth", "setting": "locus YHR200W, strain rpn10, stronger effect = lower value", "value": "0.91 (active)"}, {"measurement": "normalized growth", "setting": "locus YIL066C, strain RNR3, stronger effect = lower value", "value": "0.959 (inactive)"}, {"measurement": "normalized growth", "setting": "locus YIL073C, strain SPO22, stronger effect = lower value", "value": "0.854 (inactive)"}, {"measurement": "normalized growth", "setting": "locus YIL125W, strain kgd1, stronger effect = lower value", "value": "0.955 (inactive)"}, {"measurement": "normalized growth", "setting": "locus YIR030C, strain dcg1, stronger effect = lower value", "value": "0.944 (inactive)"}, {"measurement": "normalized growth", "setting": "locus YJL092W, strain hpr5, stronger effect = lower value", "value": "0.954 (inactive) and 0.91 (active)"}, {"measurement": "normalized growth", "setting": "locus YJL095W, strain BCK1 (second series), stronger effect = lower value", "value": "0.942 (inactive) and 0.879 (active)"}, {"measurement": "normalized growth", "setting": "locus YJL095W, strain BCK1, stronger effect = lower value", "value": "0.825 (inactive) and 0.889 (inactive)"}, {"measurement": "normalized growth", "setting": "locus YJL115W, strain asf1, stronger effect = lower value", "value": "0.954 (inactive) and 0.904 (active)"}, {"measurement": "normalized growth", "setting": "locus YJL129C, strain trk1, stronger effect = lower value", "value": "0.816 (active) and 0.603 (active)"}, {"measurement": "normalized growth", "setting": "locus YJL134W, strain LCB3, stronger effect = lower value", "value": "0.991 (inactive)"}, {"measurement": "normalized growth", "setting": "locus YJL154C, strain vps35, stronger effect = lower value", "value": "0.97 (inactive) and 0.918 (active)"}, {"measurement": "normalized growth", "setting": "locus YJL164C, strain tpk1, stronger effect = lower value", "value": "0.909 (active) and 0.811 (active)"}, {"measurement": "normalized growth", "setting": "locus YJL166W, strain qcr8, stronger effect = lower value", "value": "0.891 (active) and 0.741 (active)"}, {"measurement": "normalized growth", "setting": "locus YJL168C, strain set2, stronger effect = lower value", "value": "0.948 (inactive)"}, {"measurement": "normalized growth", "setting": "locus YJL187C, strain SWE1 (second series), stronger effect = lower value", "value": "0.939 (inactive)"}, {"measurement": "normalized growth", "setting": "locus YJL187C, strain SWE1, stronger effect = lower value", "value": "0.952 (inactive) and 0.902 (active)"}, {"measurement": "normalized growth", "setting": "locus YJR043C, strain POL32, stronger effect = lower value", "value": "0.899 (inactive)"}, {"measurement": "normalized growth", "setting": "locus YJR066W, strain TOR1, stronger effect = lower value", "value": "0.883 (inactive)"}]}]}
